Results on 40 compounds are retold here after PubChem BioAssay (EPA / NIEHS).

For orientation: AC50 means the concentration at which the activity in the assay is half-maximal.

The source made the active and inactive calls. Rule for the calls: active = hit-call score of the fitted dose curve at least 0.9, where 1 is the maximum; inactive = score below 0.9.

Read-out in this assay: Tumor necrosis factor receptor superfamily member 6 (Homo sapiens) (UniProt P25445)
The assay is described as follows: LTEA_HepaRG_FAS: Life Technologies and Expression Analysis (LTEA) Assay for Fas cell surface death receptor (FAS) using HepaRG (AID 2283447). The note with it: mRNA level, 48 h; actives raise or lower the signal. As to the method:
LTEA_HepaRG is a cell based, multiplexed-readout assay that uses HepaRG, a human liver cell line, with measurements taken at 48 hours after chemical dosing on a 96-well plate.LTEA_HepaRG_FAS is one of 102 assay component(s) measured in the LTEA HepaRG cell culture assay. It is a marker of Cell proliferation, survival, death.Data from the assay component LTEA_HepaRG_FAS was analyzed into 1 endpoint. This assay endpoint, LTEA_HepaRG_FAS, was analyzed with bidirectional fitting relative to DMSO as the negative control and baseline of activity. Using a type of inducible reporter, measures of mRNA induction for gain or loss-of-signal activity can be used to understand regulation of transcription factor activity. To generalize the intended target to other relatable targets, this assay endpoint is annotated to the cytokine receptor intended target family, where the subfamily is TNF receptor.
A total of 1060 chemcials from the ToxCast library were tested in eight-point concentration-response experiments. Cell culture and cytotoxicity assays were conducted at Thermo Fisher Scientific's Custom Services facility (Madison, WI). A single lot of human HepaRG cells (Thermo Fisher Scientific, Frederick, MD) was used for the cell culture experiments. 96-well format collagen type I coated plates of human HepaRG cells were prepared using established methods. Briefly, cryopreserved HepaRG cells were thawed, plated at a density of approximately 100,000 cells/well in HepaRG Thaw, Plate, and General Purpose media (HPRG770, Thermo Fisher Scientific), and incubated for 48 hours. 0.5% DMSO was selected as vehicle control to balance the requisite need of DMSO in HepaRG cultures to maintain differentiation (for example, baseline metabolism, proportions of hepatocytes vs. cholangiocytes), while enabling further hepatic receptor pathway activation (for example, PXR and CAR) in response to chemical exposure. 48 hours after plating, the culture medium was replaced with HepaRG Serum-Free Incudtion Media. Cells were exposed to each test chemical in duplicate and maintained in CO2 incubators for another 48 hours. Chemical plates were thawed to room temperature and 200x concentrations of treatment groups were prepared. 8-point conentration-reponse curves were made with the highest exposure at 100 uM, followed by half-log dilutions, all in 0.5% DMSO. Each test plate contained variouse controls, induction positive controls (1mM phenobarbital), cytotoxicity positive controls ([…] aflatoxin B1), vehicle controls (0.5% DMSO), and total lysis controls (0.5% DMSO). Cell morphology images were taken using an Essen IncuCyte FLR automated microscope, with six 96-well plates imaged in about 24 minutes. Images were captured and exported and JPEG files. Spent culture media was transfered to black-well plates for the LDH assay, and remaining media was sorted at -80 C for later use. Cells were treated with RLT buffer and frozen until shipped for gene expression analysis. Total RNA was isolated from the cell suspension in 75 uL of Buffer RLT (Qiagen, Germantown, MD 20874) by Quintiles/Expression Analysis (Durham, NC) using a custom isolation procedure. Total RNA from each plate well was transferred to a preamplification plate. Fluidigm's 96.96 Dynamic ArrayTM (Fluidigm, Amsterdam, the Netherlands) technology was used for gene expression analyses by quantitative reverse transcription polymerase chain reaction (qRT-PCR, performed by Quintiles/Expression Analysis, Durham, NC)89. Standard TaqManTM Assays (Applied Biosystems/ThermoFisher Scientific, Foster City, CA) were used to assess the expression of 93 genes selected based on their selectivity and sensitivity to important hepatic receptors known to be modulated by environmental chemicals; importance in human hepatocyte functionality; and hepatotoxicity. […]
Regarding `Cc1cn([C@H]2C=C[C@@H](CO)O2)c(=O)[nH]c1=O`, the call was inactive.
In the case of `C/C=C/c1ccc(OC)cc1`, the outcome was inactive.
Take `O=NO`: the compound was classed as inactive.
Take `S=c1[nH]c2ccccc2s1`: the result was inactive.
For `O=C1c2c(O)cccc2Cc2cccc(O)c21`, the outcome was inactive.
Take `C=CCc1ccc(OC)c(OC)c1`: the call was inactive.
Same read-out and setting: under `COC(=O)CCCC(=O)OC` stands “inactive”; under `CCC(C)N(C)C(=O)c1cc2ccccc2c(-c2ccccc2Cl)n1` (stereo not given), “inactive”; under `Oc1ccccc1O`, “inactive”.
On to `CC(C)c1cccc(C(C)C)c1`, for which the outcome was inactive.
As to `NC1CCCCC1`, the call was inactive.
For the compound `CN(C)CCCN(C)CCCN(C)C`, the compound was classed as inactive.
With `Cc1cc(Cc2ccc(N)c(C)c2)ccc1N`, the outcome was inactive.
Take `O=C1CCCCC1`: the compound was classed as inactive.
For the compound `CCCCCCC(CCCCCCCCCCC(=O)OCC(COC(C)=O)OC(C)=O)OC(C)=O` (stereo not given), the outcome was inactive.
Take `CCCC(=O)O`: the compound was classed as inactive.
In the case of `O=C1O[C@H]([C@H](O)CO)C(O)=C1O`, the result was inactive.
`COc1ccc(OC(F)(F)F)cc1CN[C@H]1CCCN[C@H]1c1ccccc1`: the compound was classed as inactive.
`O=Cc1ccccc1C=O`: the result was inactive.
Still for that read-out and setting: under `CCCCC(CC)CO` (stereo not given) stands “inactive”.
For the compound `CCc1cc(C2=C(C(=O)O)N(c3ccccc3C(F)(F)F)S(=O)(=O)c3ccccc32)cc2c1OCO2`, the AC50 is 50 µM (active).
As to `CC(=O)CC(c1ccccc1)c1c(O)c2ccccc2oc1=O` (stereo not given), the outcome was inactive.
Take `CCCCCCCCCCCCCCOS(=O)(=O)O`: the compound was called inactive.
Take `CCCC[C@H]1CN(CC2CCOCC2)C(=O)OC12CCN(C1(C)CCN(C(=O)c3c(C)ncnc3C)CC1)CC2`: the compound was classed as inactive.
As to `CN(C)C(=O)NC1(c2ccccc2)CCN(CC[C@@]2(c3ccc(F)c(F)c3)CN(C(=O)c3ccccc3)CCO2)CC1`, the compound was called inactive.
In the case of `O=C1NC(=O)C(c2ccccc2)(c2ccccc2)N1`, the call was inactive.
For `CC(C)c1cccc(C(C)C)c1NC(=O)NS(=O)(=O)c1cc(C(C)(C)O)co1`, the call was inactive.
On to `CCCCOC(=O)CCCCC(=O)OCCCC`, for which the compound was classed as inactive.
On to `OCC(CO)n1cnc(-c2ccc(F)cc2)c1-c1ccnc(Oc2ccccc2)n1`, for which the compound was called inactive.
Turning to `CCN(CC)CCOc1ccc(C(=C(Cl)c2ccccc2)c2ccccc2)cc1`, the compound was classed as inactive.
Consider `CC(C)OC(=O)C(C)(C)Oc1ccc(C(=O)c2ccc(Cl)cc2)cc1`, for which the outcome was inactive.
Take `O=C1OC(c2ccc(O)cc2)(c2ccc(O)cc2)c2ccccc21`: the compound was classed as inactive.
Same read-out and setting: under `C=CCCCCCCCCCCCC` stands “inactive”; under `CCCCC(CC)COC(=O)CCCCCCCC(=O)OCC(CC)CCCC` (stereo not given), “inactive”.
As to `CC(C)(C)c1ccccc1`, the result was inactive.
As to `CCc1nc(N)nc(N)c1-c1ccc(Cl)cc1`, the result was inactive.
Take `CN(C)C(=O)NC1(c2ccccc2)CCN(CCC[C@]2(c3ccc(Cl)c(Cl)c3)CCCN(C(=O)c3ccccc3)C2)CC1`: the compound was classed as inactive.
Consider `O=C(NS(=O)(=O)/C=C/c1cccs1)c1ccc(F)cc1Br`, for which the compound was classed as inactive.
For the compound `NC=O`, the compound was classed as inactive.
Consider `COc1ccc(C(=O)Nc2nc3ccccc3c(NCc3ccccc3)c2C#N)cc1`, for which the result was inactive.
